From PubChem BioAssay
This is a sample that favours compounds with a hit; in the whole collection about 2.4% have one here.
WRN inhibitor: qHTS for Inhibitors of WRN Helicase; 360,000 compounds, 0.46% hits; Potency, µM (doses to about 114 µM), actives largely listed as inhibitors; AID 651768, 2012; WRN helicase unwinding, fluorescent forked duplex, kinetic; Bifunctional 3'-5' exonuclease/ATP-dependent helicase WRN (Homo sapiens), Q14191; note: nearly all actives have a fitted effect of over 55% in size
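WRN at 20 nM final was preincubated with compound for 15 min at room temperature; reaction started with 100 nM forked duplex oligonucleotide carrying fluorophore and quencher plus 2 mM ATP (final). Unwinding followed kinetically by red fluorescence (ex 525/em 598 nm).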
Pol beta inh: qHTS Assay for Inhibitors of DNA Polymerase Beta. AID 485314, 2010. Potency, µM (titrated, usually from 114 µM), usual class: inhibitors. 340,000 compounds, 1.3% hits. Pol beta primer extension/strand displacement, fluorescence kinetic
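Values derive from four-parameter Hill fits of normalized kinetic data: reads at 0 and 10 min following addition of 50 nM substrate to 10 nM Pol beta preincubated 15 min with compound.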
POLI inh: qHTS for Inhibitors of Polymerase Iota. DNA polymerase iota (Homo sapiens), Q9UNA4. Pol iota fluorescent replication assay, 10 min. Potency, µM (top dose mostly 115 µM), most hits filed as inhibitors. 390,000 compounds, 1% hits. AID 588590, 2011
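Pol iota at 10 nM preincubated 15 min with compounds at room temperature; reaction started with fluorescent substrate, 50 nM final. Fluorescence read kinetically at 0 and 10 min; buffer-only wells as negative control.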
Pol kappa inh-1: qHTS for Inhibitors of Polymerase Kappa; Potency, µM (highest dose often 107 µM), most hits filed as inhibitors; purified Pol kappa, fluorescent DNA synthesis assay, 10 min; DNA polymerase kappa (Homo sapiens), Q9UBT6; 400,000 compounds, 0.53% hits
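Kinetic fluorescence screen: compound preincubated 15 min RT with 10 nM enzyme; 50 nM substrate (final) initiates; reads at 0/10 min.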
FEN1 inhibitor: qHTS Assay for the Inhibitors of Human Flap endonuclease 1 (FEN1); AID 588795, 2011; P39748; Recombinant FEN1 flap cleavage, fluorescence, 15 min; 390,000 compounds, 0.35% hits; Potency, µM (titrated, usually from 114 µM), most hits filed as inhibitors; note: nearly all actives have a fitted effect of over 65% in size
Target sequence (P39748 whole entry, looked up): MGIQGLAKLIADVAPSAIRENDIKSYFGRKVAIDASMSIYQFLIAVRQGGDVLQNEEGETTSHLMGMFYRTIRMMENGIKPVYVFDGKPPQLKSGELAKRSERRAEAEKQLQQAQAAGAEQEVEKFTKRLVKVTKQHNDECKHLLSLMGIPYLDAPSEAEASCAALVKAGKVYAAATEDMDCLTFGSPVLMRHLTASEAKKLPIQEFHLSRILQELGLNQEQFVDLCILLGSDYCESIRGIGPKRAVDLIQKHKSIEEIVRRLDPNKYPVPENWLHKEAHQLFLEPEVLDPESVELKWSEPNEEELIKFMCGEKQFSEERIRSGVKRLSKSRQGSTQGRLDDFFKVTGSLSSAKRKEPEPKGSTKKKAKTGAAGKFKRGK
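FEN1 at 10 nM preincubated with compounds 15 min at room temperature, then flap DNA substrate added at 50 nM final. Signal read at 0 and 15 min; concentration-response fitted with four-parameter Hill equation.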
Pol eta inh-1: qHTS for Inhibitors of Polymerase Eta; recombinant Pol eta, fluorescent DNA replication assay; Potency, µM (titrated, usually from 114 µM), most hits filed as inhibitors; 390,000 compounds, 1.2% hits; AID 588591, 2011
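Pol eta at 10 nM preincubated with compounds 15 min at room temperature; reaction started with fluorescent substrate (50 nM final) and read kinetically at 0 and 10 min.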
PGK validate: qHTS for inhibitors of Phosphogylcerate Kinase: Hit Validation Screen | shares compounds with Pol kappa inh-1 | TbPGK coupled GAPDH assay, Kinase-Glo luminescence | Potency, µM (highest dose often 57.5 µM), actives largely listed as inhibitors | 500 compounds, 79% hits | AID 686980, 2013; note: nearly all actives have a fitted effect of over 65% in size
Pol iota confirm: qHTS for Inhibitors of Polymerase Iota: Confirmatory Assay for Cherry-picked Compounds | shares compounds with Pol kappa inh-1 | Pol iota primer extension, TAMRA/BHQ fluorescence | Potency, µM, most hits filed as inhibitors | 1,500 compounds, 77% hits
GALK confirm: Confirmation Assay for Inhibitors of Human Galactokinase (GALK); shares compounds with Pol eta inh-1; purified GALK, Kinase-Glo ATP depletion luminescence; Potency, µM (top dose mostly 115 µM), usual class: inhibitors; 150 compounds, 70% hits; AID 2015, 2009
GALK redox cs: Confirmatory Assay for Inhibitors of Human Galactokinase (GALK): Phenol-HRP redox assay counterscreen; shares compounds with Pol eta inh-1; Phenol red-HRP H2O2 redox cycling, absorbance 600 nm; Potency, µM (titrated, usually from 115 µM), hits mostly inhibitors; 150 compounds, 40% hits
HEK293 tox: Secondary Assay for Inhibitors of Human Galactokinase (GALK): HEK-293 Cell Viability Assay | shares compounds with Pol eta inh-1 | HEK-293 viability, ATP luminescence (CellTiter-Glo), 24/48 h | Potency, µM (top dose mostly 46.1 µM), usual class: inhibitors | 170 compounds, 10% hits
Pol kappa inh-2: qHTS for Inhibitors of Polymerase Kappa: Confirmatory Assay for Cherry-picked Compounds; shares compounds with Pol eta inh-1; 920 compounds, 76% hits; purified Pol-kappa, fluorescent strand-displacement substrate; Potency, µM, most hits filed as inhibitors
Pol eta inh-2: qHTS for Inhibitors of Polymerase Eta: Confirmatory Assay for Cherry-picked Compounds. Pol eta primer extension, TAMRA/BHQ fluorescence, 10 min. AID 720502, 2013. shares compounds with Pol eta inh-1. Potency, µM, most hits filed as inhibitors. 2,600 compounds, 64% hits
Each line names hits and unclear results; the compound was inactive in the other large screens (follow-up assays come after a bar, where shown). Calls come from the whole dose curve; as a rule, active = well fitted curve in the direction sought with a large enough effect; inconclusive = small, poorly fitted or top-dose-only effect, or another doubt; inactive = no such curve, though single readings can be large; an effect the other way counts as inactive or inconclusive.

COc1cc(/C=N\NC(=O)c2ccc(=O)[nH]n2)cc(OC)c1OC	Pol beta inh 13µM, POLI inh 16µM, Pol kappa inh-1 50µM, Pol eta inh-1 inconclusive | Pol iota confirm 30 | Pol eta inh-2 48
COc1ccc(-c2csc(NC(=O)c3ccccc3NS(=O)(=O)c3ccc(F)c(F)c3)n2)cc1	WRN inhibitor inconclusive, Pol beta inh inconclusive, POLI inh inconclusive, Pol kappa inh-1 inconclusive, FEN1 inhibitor inconclusive, Pol eta inh-1 inconclusive | Pol iota confirm inconclusive | GALK confirm 38µM | GALK redox cs inactive | HEK293 tox 4µM | Pol kappa inh-2 inconclusive | Pol eta inh-2 inconclusive
CCn1c2ccccc2c2cc(NC(=O)c3coc(=O)c(Br)c3)ccc21	none (no result: WRN inhibitor, POLI inh, Pol kappa inh-1, FEN1 inhibitor, Pol eta inh-1)
CC1=C(C#N)c2nc(N)c(C#N)c(C)c2/C1=C\c1ccc(OCC(=O)O)c(Cl)c1	WRN inhibitor inconclusive, POLI inh inconclusive, Pol kappa inh-1 79µM, FEN1 inhibitor inconclusive, Pol eta inh-1 7.9µM | Pol iota confirm 47 | Pol kappa inh-2 19 | Pol eta inh-2 19
COc1ccc(CN(C(=O)/C=C/c2ccco2)C2CCS(=O)(=O)C2)cc1 (stereo not drawn)	Pol beta inh 20µM, POLI inh 18µM, Pol kappa inh-1 inconclusive, Pol eta inh-1 50µM | Pol iota confirm 53 | Pol eta inh-2 85
O=C(O)c1ccccc1NS(=O)(=O)c1ccc(NNC(=S)Nc2ccc(OC(F)F)cc2)c([N+](=O)[O-])c1	WRN inhibitor inconclusive, Pol beta inh 89µM, POLI inh inconclusive, Pol kappa inh-1 inconclusive, FEN1 inhibitor inconclusive, Pol eta inh-1 25µM | Pol iota confirm 75 | Pol eta inh-2 76
CN(C)c1cc(Cl)c2nonc2c1N	POLI inh 10µM, FEN1 inhibitor inconclusive, Pol eta inh-1 79µM | Pol iota confirm 75 | GALK confirm 21µM | GALK redox cs 12µM | HEK293 tox inactive | Pol eta inh-2 76
Cc1ccc(CNC(=O)CSc2ccsc2[N+](=O)[O-])cc1	none
CC(C)(C)n1ncc2c(=O)n(Cc3ccc(F)cc3F)cnc21	none (no result: WRN inhibitor, Pol beta inh, Pol eta inh-1)
O=C(CSc1nc2ccccc2c(=O)[nH]1)c1ccc(O)c(O)c1	WRN inhibitor 14µM, Pol beta inh 20µM, POLI inh 13µM, Pol kappa inh-1 20µM, FEN1 inhibitor inconclusive, Pol eta inh-1 2.5µM | PGK validate inconclusive | Pol iota confirm inconclusive | Pol kappa inh-2 19 | Pol eta inh-2 30
COc1cccc2cc(-c3nc(-c4ccccc4)c(C)s3)c(=O)oc12	none (no result: WRN inhibitor, Pol beta inh, Pol eta inh-1)
O=C(Nc1ccc(S(=O)(=O)Nc2nccs2)cc1)c1nn(-c2ccccc2)ccc1=O	WRN inhibitor 79µM, Pol beta inh inconclusive, Pol eta inh-1 6.3µM | Pol iota confirm 21 | Pol kappa inh-2 12 | Pol eta inh-2 24
Cc1ccc(-c2cc(C(=O)N/N=C/c3ccc([N+](=O)[O-])o3)c3ccccc3n2)o1	POLI inh inconclusive, Pol kappa inh-1 inconclusive, Pol eta inh-1 50.1µM | Pol iota confirm inconclusive | Pol eta inh-2 30.1
COc1cc(/C=N/NC(=O)c2cc(-c3cccn3C)n[nH]2)cc(OC)c1OC	Pol beta inh inconclusive, POLI inh 3.5µM, Pol kappa inh-1 inconclusive, FEN1 inhibitor inconclusive, Pol eta inh-1 28µM | Pol iota confirm inconclusive | Pol kappa inh-2 19 | Pol eta inh-2 27
Ic1ccc(/C=C2\C=Cc3ccccc32)cc1	none (no result: WRN inhibitor, Pol beta inh, Pol eta inh-1)
O=C1C(=C(I)I)c2ccccc2-c2ccccc21	WRN inhibitor inconclusive, POLI inh inconclusive, Pol eta inh-1 22µM (no result: Pol beta inh) | Pol iota confirm 21 | Pol eta inh-2 24
CCN1CCN(CCNC(=O)c2ccc3nc(-c4cccc(C)c4)c(-c4cccc(C)c4)nc3c2)CC1	none | GALK confirm inconclusive | GALK redox cs inactive | HEK293 tox inconclusive
CN(CC(=O)Nc1ccc(Cl)cc1)C(=O)c1cccc(S(=O)(=O)NCc2ccccc2)c1	none
Cn1cccc1CC(=O)N/N=C/C=C/c1ccco1	WRN inhibitor inconclusive, Pol beta inh 25µM, POLI inh 18µM, Pol kappa inh-1 35µM, Pol eta inh-1 inconclusive | Pol iota confirm 67 | Pol kappa inh-2 38 | Pol eta inh-2 inconclusive
COC(=O)CS(=O)(=O)c1nc2ccccc2nc1N1CCCCC1	none (no result: WRN inhibitor)
CC(=O)c1cccc(NC(=O)CN2C(=O)c3cccnc3Sc3ccccc32)c1	none (no result: WRN inhibitor)
O=c1ccc2cc3ccoc3cc2o1	none
CN1CCO/C1=C(\C(Cl)=C(Cl)Cl)[N+](=O)[O-]	none
COc1cc(/C=C(\CCC(=O)O)c2nc3ccccc3s2)ccc1OCC(=O)Nc1c(Cl)cccc1Cl	WRN inhibitor inconclusive, FEN1 inhibitor inconclusive, Pol eta inh-1 inconclusive (no result: Pol beta inh) | PGK validate 10µM | Pol iota confirm 38 | Pol eta inh-2 76
COc1cc(C(C)C)c2c(c1)S(=O)(=O)N(COc1cc(=O)n3cccc(OCCN4CCCCC4)c3n1)C2=O	none (no result: WRN inhibitor, Pol beta inh, POLI inh, FEN1 inhibitor, Pol eta inh-1)
